An excerpt weighted towards active compounds, which were near 4.7% of everything screened.
UBC9 SUMO inh: blocks human SUMOylation mediated by UBC9; AID 2006; inhibition, % at 35 µM; 290,000 tested, 0.36% active; HTRF SUMOylation assay, SAE1/SAE2 + UBC9, in vitro; in the data active = inhibition above about 50%, passing the limit was not always enough; inconclusive = no clear call, values can overlap the other calls
Efflux pump inh: inhibitors of Candida antifungal efflux pumps expressed in yeast. S. cerevisiae Candida pump triplex, Nile Red efflux. inhibition, % at 10 µM. 330,000 tested, 0.44% active. AID 485275;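 active = plate passing quality check with inhibition over a set limit, or well fluorescence over plate mean plus 4 SD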;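 also: Nile Red retained in pooled yeast measured as flow cytometry median fluorescence; higher means more Nile Red kept so more efflux inhibition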
MLLE-PAM2 inh: inhibitors of microRNA-mediated deadenylation, human PABP1 MLLE binding | inhibition, % at 20 µM | GST-MLLE / FITC-PAM2 fluorescence polarization | 360,000 tested, 0.36% active | AID 588489 | P11940; in the data active = inhibition above about 35%, passing the limit was not always enough
Target sequence (P11940 whole entry, looked up): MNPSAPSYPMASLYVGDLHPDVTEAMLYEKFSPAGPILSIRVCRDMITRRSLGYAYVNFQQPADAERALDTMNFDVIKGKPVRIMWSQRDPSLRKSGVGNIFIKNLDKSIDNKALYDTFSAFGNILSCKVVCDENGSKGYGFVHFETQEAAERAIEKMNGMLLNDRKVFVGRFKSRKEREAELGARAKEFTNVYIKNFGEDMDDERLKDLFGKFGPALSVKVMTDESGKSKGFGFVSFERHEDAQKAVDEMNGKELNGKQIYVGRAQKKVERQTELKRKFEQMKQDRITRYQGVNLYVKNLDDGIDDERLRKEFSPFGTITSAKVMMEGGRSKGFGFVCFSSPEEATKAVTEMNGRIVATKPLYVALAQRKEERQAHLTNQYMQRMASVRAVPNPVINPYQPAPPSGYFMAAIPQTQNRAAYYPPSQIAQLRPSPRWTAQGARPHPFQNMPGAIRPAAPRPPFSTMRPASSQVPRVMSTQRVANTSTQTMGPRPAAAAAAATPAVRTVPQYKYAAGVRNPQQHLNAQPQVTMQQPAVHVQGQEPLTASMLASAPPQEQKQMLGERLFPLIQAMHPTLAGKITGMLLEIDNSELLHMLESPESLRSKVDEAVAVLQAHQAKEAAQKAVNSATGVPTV
ALR H2O2 inh: inhibitors of human sulfhydryl oxidase ALR. P55789. purified ALR, DTT oxidation, H2O2 HRP-luminol luminescence. inhibition, % (no concentration beside the values). 290,000 tested, 3.8% active. AID 485317;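 active = mean replicate inhibition above about 79%, with every replicate also reaching it, limit read from the data; inconclusive = only one of the two criteria met; inactive = mean below limit and not every replicate reaching it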
eIF4H inh: inhibitors of RNA binding by human eIF4H; Q15056; eIF4H fluorescence polarization binding assay; inhibition, % at 35 µM; 290,000 tested, 0.94% active;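 also: calls also rest on retests at 20 µM and on dose response follow-up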
PABP polyA inh: blocks human PABP binding to poly(A) RNA. fluorescence polarization. inhibition, % at 35 µM. 290,000 tested, 1% active;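 also: calls also rest on retests at 20 µM and on dose response follow-up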
A number is an active result; i = inactive; ? = inconclusive; nt = not tested or not shown. Unless noted, no rule for the calls is given here.

SMILES | UBC9 SUMO inh | Efflux pump inh | MLLE-PAM2 inh | ALR H2O2 inh | eIF4H inh | PABP polyA inh
O=C(Nc1ccccc1N1CCCC1)c1cccnc1Cl | i | i | i | i | i | i
CC[C@@H](C)[C@H](NC(=O)Cc1c(C)c2cc3c(C)coc3c(C)c2oc1=O)C(=O)O | i | i | i | 98 | i | i
Cc1cc(-c2n[nH]c(=S)o2)c(C)n1-c1ccccc1 | i | i | nt | 95.0 | i | i
CS(=O)(=O)Nc1ccccc1C(=O)N1CCN(c2ccccc2)CC1 | i | i | nt | 98 | i | i
CSCCC(NC(=O)c1ccccc1)C(=O)N1CCN(C(c2ccccc2)c2ccccc2)CC1 (stereo not given) | i | i | i | i | i | i
O=C(OCC(=O)N1CCC(Cc2ccccc2)CC1)c1ccc(O)cc1 | nt | nt | i | nt | nt | nt
CCc1nc2ccc(C(=O)N3CCN(C)CC3)cn2c1N(C)CCC(C)C | nt | nt | i | nt | nt | nt
O=C(Nc1ccc2c(c1)OCCO2)c1cnn(-c2ccccc2)n1 | nt | i | i | i | nt | nt
Cc1ccc(C(=O)CSc2nc(N)cc(=O)[nH]2)cc1C | i | i | i | 99.1 | i | i
CCN(CC)CCCCCCCCOC(=O)c1cc(OC)c(OC)c(OC)c1 | nt | i | i | i | nt | nt
CN1CCN(S(=O)(=O)c2ccc(NC(=O)Cc3ccc([N+](=O)[O-])cc3)cc2)CC1 | i | i | i | i | i | i
Nc1nc(Nc2ccccc2)n[nH]1 | i | i | i | 98 | i | i
COC(=O)C1=C(C)N(Cc2ccccc2)C(=NCCc2ccccn2)N[C@H]1c1cccc(F)c1 | i | i | i | i | 24 | 66
O=C(O)c1ccccc1N=Nc1ccc(O)cc1 | nt | i | 41.4 | 99.1 | nt | nt
COc1ccccc1N1CCN(C/C=C/c2ccc(N(C)C)cc2)CC1 | i | i | nt | 98.6 | i | i
CCOC(=O)N1CCC(NC(=O)CS(=O)(=O)Cc2nc(-c3ccc(C)cc3)oc2C)CC1 | i | i | i | i | i | i
Cc1cc(NC(=O)CSc2nccn2-c2ccc(Cl)cc2)no1 | i | i | i | 98.9 | i | i
Cc1cc(-c2n[nH]c(=S)n2/N=C/c2cccc([N+](=O)[O-])c2)n[nH]1 | i | i | i | 97.1 | i | i
Cc1cccc(N2CCN(CC(=O)N(C)Cc3ccccc3)CC2C)c1 (stereo not given) | i | i | i | 98.4 | i | i
COC(=O)[C@@]12CCCCN1[C@H](c1ccc(-c3ccc(OC)cc3)c(OC)c1)[C@@H]1C(=O)N(C)C(=O)[C@@H]12 | nt | i | i | nt | nt | nt
CC(C)(C)CC(C)(C)NC(=O)CSCC(=O)Nc1ccc2ccccc2c1 | i | i | i | 98.9 | i | i
COc1ccc(C(=O)OCC(=O)Nc2sccc2C(N)=O)cc1[N+](=O)[O-] | nt | i | i | i | nt | nt
COc1cc(OC)c2ccc(=O)oc2c1C(CC(=O)N1CCCC1)c1ccc2c(c1)OCO2 (stereo not given) | i | i | i | i | 82 | 51
COc1cccc(-n2ccnc2SCC(=O)Nc2cc(C)on2)c1 | i | i | i | 83.0 | i | i
CCc1ccc(OC)c(S(=O)(=O)Nc2ccc(Cc3ccncc3)cc2)c1 | i | i | i | i | i | i
SMILES | UBC9 SUMO inh | Efflux pump inh | MLLE-PAM2 inh | ALR H2O2 inh | eIF4H inh | PABP polyA inh
O=C(Nc1cccnc1)c1ccc2ccccc2c1O | i | i | i | 91 | i | i
Cc1cccc(OCCN2C(=O)C(=O)c3cccc(C)c32)c1 | i | i | i | i | 1.1 | i
CCN(CC)CCc1nc(-c2ccccc2)no1 | nt | i | i | i | nt | nt
COc1ccc2c(C)cc(SCC(=O)c3ccc4c(c3)OCO4)nc2c1 | i | i | i | 99 | i | i
O=S(=O)(c1cccc2cccnc12)N1CCN(c2ccccn2)CC1 | i | i | i | i | i | i
Cc1cccc(N2CCN(C(=O)CN3C(=O)NC4(CCCCCC4)C3=O)CC2)c1C | nt | nt | i | nt | nt | nt
Cc1ccc(C(=O)OC(C)C(=O)N(C)C2CCCCC2)cc1S(=O)(=O)N1CCCCC1 (stereo not given) | nt | i | i | i | nt | nt
COc1cc(/C=N/NC(=O)C2CCN(CC(O)COCc3ccccc3)CC2)ccc1O (stereo not given) | i | i | i | 99 | i | i
COc1cc(OC)cc(C(=O)N2CCN=C2SCc2cccnc2)c1 | i | i | i | 99.7 | i | i
COc1ccc(C(=O)CCN2CCCC(C)C2)cc1 (stereo not given) | i | i | 40.9 | i | i | i
COc1cc(OC)cc(C(=O)NNC(=S)Nc2ccc(S(N)(=O)=O)cc2)c1 | i | i | i | i | i | i
Cc1cccc(NC(=O)c2nc[nH]c2C(=O)N2CCc3ccccc3C2)c1 | nt | i | i | i | nt | nt
COc1cc(NCCCCCCCN)c2ncccc2c1 | 51.8 | i | i | 96.3 | i | i
COC(=O)C1=C(C)N(c2ccc(F)cc2)/C(=C/c2ccc(O)cc2)C1=O | i | i | i | i | i | i
CCCN1CCN(CCCNC(=O)Cn2nc(C)n3c(cc4cc(F)ccc43)c2=O)CC1 | i | i | i | i | i | i
Cc1ccccc1NC(=O)/C(C#N)=C/c1ccc[nH]1 | i | i | i | i | i | i
O=[N+]([O-])c1cc(S(=O)(=O)C(F)(F)F)ccc1Sc1nc2ccccc2s1 | i | i | i | 98 | i | i
Nc1nnc(SCC(=O)N2CCN(c3ccccc3)CC2)n1-c1ccccc1 | i | i | i | 98.2 | i | i
CSCCC(NC(=O)c1cccc(C)c1)C(=O)NCc1cccs1 (stereo not given) | nt | i | i | i | nt | nt
O=C(C[n+]1cc(-c2ccc(Cl)cc2)n2c1CCC2)N1c2ccccc2Sc2ccccc21 | i | i | i | i | i | i
Cc1ccc(C(=O)NNC(=S)Nc2cccc(Cl)c2Cl)cc1[N+](=O)[O-] | i | i | i | 97 | i | i
COc1ccccc1C(=O)NCCn1ccc2ccccc21 | i | i | 42.6 | i | i | i
Oc1ccc(-c2nc(=S)[nH][nH]2)cc1 | i | i | i | nt | i | i
CCc1ccc(NC(=O)CSc2nnc(CNC(=O)c3c(F)cccc3Cl)o2)cc1 | i | i | i | 98.6 | i | i
C=CCn1c(SCc2csc(-c3ccc(C)cc3)n2)nnc1-c1ccccc1OC | i | i | i | 98.5 | i | i
SMILES | UBC9 SUMO inh | Efflux pump inh | MLLE-PAM2 inh | ALR H2O2 inh | eIF4H inh | PABP polyA inh
O=Cc1cccn1-c1c(C(=O)O)cnn1-c1ccccc1 | i | i | i | i | i | i
COc1ccc(/C=N\NC(=O)CNC(=O)C2COc3ccccc3O2)cc1[N+](=O)[O-] (stereo not given) | i | i | i | i | i | i
CCN(CC)c1ccc(NC(=O)COC(=O)CCC(=O)c2cccs2)cc1 | nt | i | i | 99 | nt | nt
O=C(O)CN1C(=O)/C(=C2\SC(=S)N(C(Cc3ccccc3)C(=O)O)C2=O)c2ccccc21 (stereo not given) | i | i | 38.8 | i | i | i
CCN(CCCNC(=O)C1CCN(S(=O)(=O)CC)CC1)c1cccc(C)c1 | i | i | i | 99 | 90 | 28
O=C1CSC(=Nc2ccc(O)cc2)N1c1ccc(O)cc1 | i | i | i | 99 | i | i
Cc1ccc(NC(=O)CSc2nc(O)cc(=O)n2-c2ccc(C)cc2)cc1 | nt | i | i | 100 | nt | nt
CCCCn1c(N)c(N(CC(C)C)C(=O)c2cc(-c3ccc(F)cc3)nc3ccccc23)c(=O)[nH]c1=O | nt | i | i | nt | nt | nt
CCOC(=O)N1CCN(C(=O)/C=C/c2cccc([N+](=O)[O-])c2)CC1 | i | i | i | i | i | i
COc1cc(Sc2ccc(C)cc2)c(OC)cc1N | i | i | i | 98.4 | i | i
